Source: PubChem BioAssay (NCATS)
Results filed as inconclusive are left out. Activity calls are given as the source filed them. Calls come from the whole dose curve; as a rule, active = well fitted inhibition curve with a large enough effect; inconclusive = small, poorly fitted or top-dose-only effect; inactive = flat fitted curve, though single readings scatter.

target: Calcium and integrin-binding protein 1 (Homo sapiens) (UniProt Q99828); test: Primary qHTS for Identification of Calcium Integrin Binding Protein 1 (CIB1) Competitor (AID 1508620); conditions: CIB1-GST / FITC-alphaIIb peptide fluorescence polarization; series mostly up to 57.7 µM; activity change, negative = inhibition: at the top concentration; note: top concentration of the series differs between compounds
Sequence (Q99828 whole entry, looked up): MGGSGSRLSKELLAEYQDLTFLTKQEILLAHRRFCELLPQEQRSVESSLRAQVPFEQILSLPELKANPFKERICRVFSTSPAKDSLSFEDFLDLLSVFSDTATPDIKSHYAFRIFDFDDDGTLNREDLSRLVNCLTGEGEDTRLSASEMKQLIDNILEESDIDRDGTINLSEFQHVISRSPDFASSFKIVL
How it was run: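 Fluorescence polarization competition: GST-tagged CIB1 (1 uM final) preincubated with compound 15 min at room temperature, then FITC-labelled alphaIIb peptide (100 nM final) added. After 15 min at room temperature, polarization read at Ex 480/Em 540.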
% is set by controls: 0 for no effect and ±100 for the full control effect.

SMILES	activity change, negative = inhibition	Potency
CC(C)c1nc(N(C)S(C)(=O)=O)nc(-c2ccc(F)cc2)c1/C=C/[C@@H](O)C[C@@H](O)CC(=O)O	-5.25% [at 114 µM] (inactive)	
COc1cc(C)c(C(=O)O[C@H]2[C@@H](O)[C@H](n3ccc(=O)[nH]c3=O)O[C@@H]2CO)c(OC)c1	-5.75% (inactive)	
CC(C)CC(=O)OC[C@H]1O[C@@](COC(=O)CC(C)C)(O[C@H]2O[C@H](CO)[C@@H](O)[C@H](O)[C@H]2O)[C@@H](OC(=O)CC(C)C)[C@@H]1OC(=O)CC(C)C	2.44% [at 30.2 µM] (inactive)	
C=C1[C@H]2[C@H](O[C@@H]3O[C@H](COC(=O)/C=C/c4cc(OC)c(O)c(OC)c4)[C@@H](O)[C@H](O)[C@H]3O)OC=C(C(=O)O)[C@H]2C[C@@H]1O	-7.13% [at 30.2 µM] (inactive)	
CC(C)N(C[C@H]1O[C@@H](n2cnc3c(N)ncnc32)[C@H](O)[C@@H]1O)C1CC(CCc2nc3ccc(C(C)(C)C)cc3[nH]2)C1 (some centres not stated)		inactive
CC(C#N)C(C)O[C@@H]1O[C@H](CO)[C@@H](O)[C@H](O)[C@H]1O (some centres not stated)	-0.323% [at 114 µM] (inactive)	
CCC(CC)n1ccc2c(C(=O)NCc3c(C)cc(C)[nH]c3=O)cc(C#N)cc21	3.12% [at 114 µM] (inactive)	
COc1cc(NC(=O)c2ccccn2)ccc1Cl	-5.31% [at 114 µM] (inactive)	
O=C(/C=C/c1ccc(O)cc1)OCC1=C[C@@H](O)[C@@H]2C=CO[C@@H](O[C@@H]3O[C@H](CO)[C@@H](O)[C@H](O)[C@H]3O)[C@H]12	4.5% (inactive)	
Cc1c(-c2ccnn2C)cc(C(=O)NCc2ccc(S(C)(=O)=O)cn2)c(=O)n1-c1cccc(C(F)(F)F)c1		inactive
CCC(C)C(=O)O[C@@H]1[C@@H](O)[C@@H](O[C@H]2O[C@H](CO)[C@@H](O)[C@H](O)[C@H]2O)O[C@H](CO)[C@H]1O (some centres not stated)	1.39% (inactive)	
CC(C)CC(=O)OC[C@H]1O[C@@](COC(=O)CC(C)C)(O[C@H]2O[C@H](CO)[C@@H](O)[C@H](O)[C@H]2OC(=O)CC(C)C)[C@@H](OC(=O)CC(C)C)[C@@H]1O	-3.28% [at 30.2 µM] (inactive)	
